Shown is part of a subset that was picked to be rich in hits.
Measles inh: inhibitors of measles virus growth in infected cells | infected Vero cells, GFP fluorescence, 64 h; stronger effect = lower value | z-score (no concentration beside the values) | hit rate 0.1% among 33,000; in the data active means z-score below about -3
* hit, by the source's call.

SMILES	Measles inh
CCN(CCNS(=O)(=O)c1cc(Br)cc2c1N(C(C)=O)CC2)c1ccccc1	0.44
Cc1ccc(CCN2CC(C(=O)NCCCN3CCCCC3C)CC2=O)cc1 (stereo not drawn)	-0.2
CCC(=O)Oc1ccc(C(=O)Nc2ccc(O)cc2C(=O)O)cc1	-0.19
COc1ccc(C(=O)Oc2cccc3cccnc23)cc1OC	-0.37
O=C(Nc1cccc(-c2nc3ccccc3s2)c1)c1cccs1	-0.07
O=C(Nc1cccc(-c2nc3cc(Cl)ccc3o2)c1)c1ccc(Br)o1	-0.44
COc1ccc(Nc2ncnc3c2cnn3-c2ccccc2)c(OC)c1	-3.3*
Cc1c(C(=O)N2CCCCCC2)sc2ncn(CC(=O)N3CCCC(C)C3)c(=O)c12 (stereo not drawn)	0.77
COc1cc(C(=O)NCc2ccccn2)c([N+](=O)[O-])cc1OC	-0.19
CCN(c1ccccc1)S(=O)(=O)c1ccc2[nH]cc(C(=O)NC3CCCCC3)c(=O)c2c1	-2.1
CC1CCC(NC(=O)C2c3ccccc3C(=O)N2CCCN2CCOCC2)CC1 (stereo not drawn)	-4.9*
CC(C)OC(=O)c1c(NC(=O)c2ccc(Cl)c([N+](=O)[O-])c2)sc2c1CCCC2	-3.8*
COCCn1c(=O)[nH]c2cc(C(=O)NCCN3CCN(c4ccccc4)CC3)ccc2c1=O	-3.6*
Cc1noc(C)c1S(=O)(=O)Nc1ccc(C(=O)Nc2ccc(C(C)C)cc2)cc1	-3.7*
Cc1cccc(N2CCN(C(=O)c3ccc4nc5ccccc5c(=O)n4c3)CC2)c1C	-0.2
Cc1ccc(Cn2c(SCC(=O)c3ccc(F)cc3)nc3ccsc3c2=O)cc1	-0.75
CC1(C)CC2(CCO1)N1CC3([N+](=O)[O-])CN2CC([N+](=O)[O-])(C1)C3(C)C (stereo not drawn)	-0.77
COc1ccc(C2Oc3c(OC)cccc3C3CC(c4ccc(F)cc4)=NN32)cc1OC (stereo not drawn)	0.96
CCCCNC(=O)C1CCC(=O)N1Cc1ccc(C)cc1 (stereo not drawn)	-0.45
NC(=O)CN1CCN(CC(=O)Nc2ccc(Cl)cc2)CC1	-0.41
O=C1CC(Sc2ccccn2)C(=O)N1c1ccc(F)cc1 (stereo not drawn)	-0.72
CCCCNC(=O)CCN1C(=O)C(C)Oc2ccc(C)cc21 (stereo not drawn)	1.2
O=C(OCc1ccccc1)c1cccc(N2C(=O)C3C4CCC(C4)C3C2=O)c1 (stereo not drawn)	0.3
COc1ccc(N2C(=O)c3ccc(C(=O)OCC(=O)c4cccc([N+](=O)[O-])c4)cc3C2=O)cc1	-5*
Cc1cc(C)cc(Nc2ncnc3c2cnn3-c2ccccc2)c1	-0.32
SMILES	Measles inh
CCOC(=O)c1ccc(CN(Cc2ccc(C)cc2)S(=O)(=O)c2cccc(C(F)(F)F)c2)cc1	-0.46
COc1cc(S(=O)(=O)NCc2ccco2)c(OC)cc1Br	-0.41
Cc1nc2ccc3nc(NC(=O)c4cc([N+](=O)[O-])ccc4Cl)sc3c2s1	-0.48
COc1cc(OC)c(NC(=O)c2sc3nc(C)nc(N4CCC(C)CC4)c3c2C)cc1Cl	2.1
CCOCCOC(=O)C1=C(C)NC2=C(C(=O)CC(c3ccc(OC)cc3)C2)C1c1cccc(F)c1 (stereo not drawn)	0.67
Cc1cccc(C(=O)Nc2sc3c(c2C(=O)Nc2ccccc2Cl)CCCC3)c1	-4.4*
COc1ccc(Br)cc1CN1C(=O)c2ccccc2C1C(=O)NC1CCC(C)CC1 (stereo not drawn)	-1
COc1ccc(CNC(=O)c2ccc3c(=O)n(-c4cc(OC)ccc4OC)c(=S)[nH]c3c2)cc1	0.3
COc1ccc(NC(=O)c2ccc(NS(=O)(=O)c3c(C)noc3C)cc2)cc1OC	0.34
COc1cc(C(=O)c2ccccc2)c([N+](=O)[O-])cc1OC	-3*
Cc1ccc(C(=O)CC2(O)C(=O)N(Cc3ccccc3)c3ccccc32)cc1 (stereo not drawn)	-0.1
CCc1ccccc1NS(=O)(=O)c1ccc2[nH]cc(C(=O)NC3CCCC3)c(=O)c2c1	-0.66
Cc1cccc(C(=O)Nc2sc3c(c2C(=O)Nc2ccccc2Cl)CCC3)c1	0.38
COc1cc(-c2nc(Nc3ccc(C)cc3)c3ccccc3n2)cc(OC)c1OC	-0.38
Cc1ccccc1NC(=O)C1c2ccccc2C(=O)N(C)C1c1c[nH]c2ccccc12 (stereo not drawn)	0.38
CCCCNC(=O)CN1C(=O)CSc2ccc(S(=O)(=O)N3CCCCCC3)cc21	1.1
CC1(C)C(=O)N(Cc2ccc([N+](=O)[O-])cc2)c2ccccc2N1C(=O)c1ccc(Br)cc1	-0.47
CC(C)c1ccc(NC(=O)c2cc(-c3cccs3)nc3ccccc23)cc1	-0.09
COc1ccc(OC)c(-n2c(=S)[nH]c3cc(C(=O)Nc4ccc5c(c4)CCC5)ccc3c2=O)c1	1.9
CC(C)CCNC(=O)CSc1nc2ccsc2c(=O)n1Cc1ccc2c(c1)OCO2	-0.28
CCOc1ccc(C(=O)Oc2cccc3cccnc23)cc1Br	-3.5*
CCOC(=O)C1=C(c2ccccc2)NC(=O)NC1c1cccc([N+](=O)[O-])c1 (stereo not drawn)	-0.86
O=C(Nc1ccccc1C(=O)NC1CCCCC1)c1cccc(S(=O)(=O)N2CCOCC2)c1	-0.7
O=C(O)CCc1ccc(-c2ccc(F)cc2)n1-c1ccccc1C(F)(F)F	-0.63
CC(=O)c1ccc(NC(=O)c2ccc(NS(=O)(=O)c3c(C)noc3C)cc2)cc1	-0.94
SMILES	Measles inh
O=C(NC1CCCCCCC1)C1c2ccccc2C(=O)N1CCCN1CCCCC1 (stereo not drawn)	-0.55
CCc1ccccc1Nc1ncnc2c1cnn2-c1ccc(OC)cc1	-0.22
O=C(Nc1cccnc1)c1cc(-c2cccs2)nc2ccccc12	0.73
CCCCCOc1ccc(NC(=O)c2ccccc2-c2ccccc2)cc1	-0.31
Cc1nnc(Nc2ccccc2)[nH]c1=O	-0.89
CCCCNC(=O)c1ccc2c(c1)N(Cc1ccccc1F)C(=O)c1ccccc1S2	0.3
O=C(NC1CCCCCC1)c1c[nH]c2ccc(S(=O)(=O)N3CCc4ccccc43)cc2c1=O	-3.2*
CC(C)NC(=O)C1C2C=CC3(CN(Cc4ccccc4Cl)C(=O)C13)O2 (stereo not drawn)	-0.29
Cc1cccc(NC(=O)CSc2nc(-c3ccc(F)cc3)cc(C(F)(F)F)c2C#N)c1	1.2
Cc1ccc(NC(=O)C2CC3c4ccccc4C2c2ccccc23)cc1 (stereo not drawn)	-0.68
COc1ccc(OC(=O)c2ccc(N3C(=O)C4C5CCC(C5)C4C3=O)cc2)cc1 (stereo not drawn)	0.48
CC1(C)C(=O)N(Cc2ccccc2)c2ccccc2N1C(=O)c1ccc(Br)cc1	-4*
Cc1ccc(-n2nc(C(=O)Nc3ccc(F)cc3)c3c4ccccc4n(C)c3c2=O)cc1	0.69
Cc1ccc(Nc2cc(C)nc(-c3ccccc3)n2)cc1	-3.7*
COc1ccc(N=Cc2ccc(OCc3ccc(Cl)cc3)cc2)cc1	-0.72
COc1ccc(Nc2nc(-c3ccc(C)cc3)nc3ccccc23)cc1OC	-1.9
Cc1cc(C(=O)Nc2sc3c(c2C(=O)OC(C)C)CCCC3)ccc1[N+](=O)[O-]	1.6
COCCn1c(=O)[nH]c2cc(C(=O)NC3CCN(Cc4ccccc4)CC3)ccc2c1=O	-1.4
CCN(Cc1ccccc1)S(=O)(=O)c1cc(Br)cc2c1N(C(C)=O)CC2	-5.6*
O=C(Nc1cccc(-c2nc3ccccc3s2)c1)c1ccc(Br)o1	-4.2*
CCN(CC)C(=O)c1ccc2c(=O)n(-c3cc(OC)ccc3OC)c(=S)[nH]c2c1	-5.5*
O=[N+]([O-])c1ccc(-c2nc(C3CCCCC3)no2)cc1	0.29

High-throughput results: PubChem, Emory University Molecular Libraries Screening Center
